PglD inh – PglD (C. jejuni) enzyme inhibition | 0.098% of 360,000 active | purified PglD enzyme, DTNB colorimetric CoA detection | inhibition, % at 12.5 µM; in the data active = inhibition above about 16%, passing the limit was not always enough
PDI turbidity – PDI (human) enzyme inhibition; P07237; PDI insulin aggregation turbidity, A650, 90 min; inhibition, % at 10 µM; 0.052% of 350,000 active;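 active = mean inhibition across replicates of 30% or more, whatever share of single replicates reach that level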
ARNT TACC3 PPI – disrupts binding between human ARNT and TACC3; inhibition, % at 9.99 µM; 0.66% of 390,000 active; Q9Y6A5; AlphaScreen His-ARNT PAS-B/GST-TACC3 binding, luminescence; TACC3 fragment carries E629A point mutation;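 active = mean inhibition of replicates at least 50% and at least half of replicates each reaching 50%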
ALR H2O2 inh – blocks human ALR sulfhydryl oxidase activity. 3.8% of 290,000 active. inhibition, % (test concentration not listed). P55789. purified ALR, DTT oxidation, H2O2 HRP-luminol luminescence;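 active = mean replicate inhibition above about 79%, with every replicate also reaching it, limit read from the data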
Target sequence (P55789 whole entry, looked up): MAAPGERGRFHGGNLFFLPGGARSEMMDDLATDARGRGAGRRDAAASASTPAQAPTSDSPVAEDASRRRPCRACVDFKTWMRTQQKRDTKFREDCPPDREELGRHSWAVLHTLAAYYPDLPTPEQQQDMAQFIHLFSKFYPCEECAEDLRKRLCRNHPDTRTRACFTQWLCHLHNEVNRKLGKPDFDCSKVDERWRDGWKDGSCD
ERp5 inh – ERp5 (human) disulfide isomerase inhibition; ERp5 insulin aggregation, absorbance 650 nm, 90 min; 0.05% of 350,000 active; inhibition, % at 9.99 µM; Q15084;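 active = mean replicate inhibition above about 25%, with every replicate also reaching it, limit read from the data, passing the limit was not always enough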
CendR NRP1 mod – modulators of CendR peptide binding to human neuropilin-1. FAM-RPARPAR peptide binding to NRP-1, fluorescence polarization. O14786. 0.85% of 360,000 active. inhibition, % at 25 µM;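 active = inhibition or corrected inhibition above about 18%, plus a signal ratio from 0.5 to 1.5, limit read from the data, passing the limit was not always enough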
A number is an active result; n = inactive; x = no result shown. This excerpt belongs to a sample that is enriched for hits.

SMILES	PglD inh	PDI turbidity	ARNT TACC3 PPI	ALR H2O2 inh	ERp5 inh	CendR NRP1 mod
CCN1/C(=C/c2cccc[n+]2C)Sc2ccc(OC)cc21	n	n	n	98	n	n
O=C(Cc1ccccc1)N1CC2(C1)[C@H](c1ccccc1)[C@H](CO)N2C(=O)c1cccnc1	x	x	x	x	n	x
O=c1c(C=NCCCn2ccnc2)c(-c2ccccc2)[nH]n1-c1nc2ccccc2s1	x	n	53.7	n	x	n
C/C=C/c1ccc([C@@H]2[C@H](CO)N(C(=O)CC)C23CN(S(C)(=O)=O)C3)cc1	x	x	x	x	n	x
COc1ccc(OC)c(N(CC(=O)N2CCCCC2)S(=O)(=O)c2ccc(OC)c(OC)c2)c1	n	n	n	n	x	n
C[C@H]1CN([C@@H](C)CO)C(=O)Cc2cc(NC(=O)Nc3ccc(F)cc3)ccc2O[C@@H]1CN(C)Cc1ccccc1	n	x	n	x	n	x
Nc1nc(N)nc(-c2ccccc2O)n1	n	n	n	x	x	n
Cc1cc(C)n(-c2ccc(Oc3ccccc3)c(S(=O)(=O)O)c2)n1	x	n	n	n	n	n
COc1ccc(SCC(=O)c2cc(C)c(OC(=S)N(C)C)c(C)c2)cc1	n	n	n	92	x	n
C[C@@H]1CN([C@@H](C)CO)C(=O)c2cccc(NS(=O)(=O)c3cn(C)cn3)c2O[C@@H]1CN(C)C(=O)NC1CCCCC1	n	x	n	x	n	x
COCC(=O)N1[C@H](CO)[C@@H](c2ccccc2)C12CN(C(=O)Cc1ccccn1)C2	x	x	x	x	n	x
COc1cccc(CNc2ccc3[nH]c(=O)[nH]c3c2)c1OCc1ccccc1Cl	n	n	n	97	n	n
CCCCCCCCCCCCN1[C@@H](CC(=O)O)c2cc(C(F)(F)F)ccc2S1(=O)=O	n	n	n	98	n	n
CCN1C(=O)/C(=C\c2ccc(F)cc2)N=C1SCC(=O)NCc1ccco1	n	n	n	95	n	n
C[C@@H]1CN([C@@H](C)CO)C(=O)c2cc(NC(=O)CCC(F)(F)F)ccc2O[C@@H](C)CCCCO[C@H]1CN(C)CC1CCCCC1	n	x	n	x	x	x
COc1ccc(C2=CC(=O)C[C@H](c3ccc(OC)c(OC)c3)C2)cc1	n	n	n	n	n	20.6
COc1cccc(-c2nnc3sc(-c4ccco4)nn23)c1	n	n	n	n	x	n
Cc1cccc(N2CCN(C(=O)c3ccccn3)CC2C)c1 (stereo unspecified)	x	n	n	n	n	n
CCOc1ccc(NCc2cccn2-c2nnc(N3CCC(C(=O)NCCCN4CC(C)CC(C)C4)CC3)s2)cc1 (stereo unspecified)	n	n	n	100	n	n
C/C(=N\NC(=O)c1ccccc1)c1c(C)[nH]n(-c2ccccc2)c1=O	n	n	42	n	n	n
Fc1ccccc1N1CCN(Cc2nc(-c3ccccc3)no2)CC1	n	n	n	n	n	n
COc1ccccc1-c1nc(SCC(=O)Nc2ccccc2)n[nH]1	n	n	n	n	n	n
COc1cc(O)c(C(CC(=O)N2CCOCC2)c2ccc(N(C)C)cc2)c(OC)c1 (stereo unspecified)	n	n	n	x	n	24.1
O=C(C[C@@H]1CC[C@H](NC(=O)c2ccccn2)[C@H](CO)O1)NCc1cccc(F)c1	n	x	n	x	n	x
COc1ccc(NC(=O)N2CC3(C2)CN(C(=O)c2cccnc2)[C@H](CO)c2[nH]c4cc(OC)ccc4c23)cc1	x	x	x	x	n	x
SMILES	PglD inh	PDI turbidity	ARNT TACC3 PPI	ALR H2O2 inh	ERp5 inh	CendR NRP1 mod
CC(=O)C1=C(O)C(=O)N(c2cccnc2)C1c1ccc(Cl)cc1 (stereo unspecified)	x	n	n	x	x	n
C[C@H](CO)N1C[C@H](C)[C@H](CN(C)Cc2ccc(C(F)(F)F)cc2)OCCCC[C@H](C)Oc2ccc(NS(=O)(=O)c3cn(C)cn3)cc2C1=O	n	x	n	x	n	x
Cc1ccc(C)c(N2CCN(C(=O)C3CCCN(S(=O)(=O)c4cnc[nH]4)C3)CC2)c1 (stereo unspecified)	n	n	n	97	n	n
O=C(CSCc1cnn(-c2ccccc2)c1-n1cccc1)NCc1ccccn1	n	n	n	81	n	n
NNC(=O)c1sc(-c2ccc(Cl)cc2)cc1N	n	n	n	98	n	n
C[C@H](CO)N1C[C@H](C)[C@H](CN(C)S(C)(=O)=O)Oc2ccc(NC(=O)Cc3ccccc3)cc2CC1=O	n	x	n	x	n	x
S=c1nccc(-c2ccc3c(c2)CCO3)[nH]1	n	n	n	98	n	n
COc1ccccc1NC(=O)CN1CCSc2ccccc21	x	n	n	80	n	n
CCc1nccn1CCC(=O)N1CCCC(Nc2ccc(F)cc2)C1 (stereo unspecified)	n	n	n	98.5	n	n
CC(O)(c1ccccc1)c1nc(-c2ccccc2)cs1 (stereo unspecified)	n	n	x	x	n	n
Cc1ccc(CNC(=O)CSc2nc3c(sc4ccccc43)c(=O)n2CCCN2CCCC2)cc1	x	n	n	99	n	n
COc1ccc(NC(=O)Nc2ccc3c(c2)C(=O)N([C@H](C)CO)C[C@H](C)[C@H](CN(C)C(=O)Nc2cccc4ccccc24)OCCCC[C@@H](C)O3)cc1	n	x	n	x	n	x
C[C@H](O)C#Cc1cnc2c(c1)C(=O)N([C@@H](C)CO)C[C@@H](C)[C@@H](CN(C)Cc1ccc(-c3ccccc3)cc1)O2	n	x	n	x	n	x
CN1CCN(C(c2ccc(Cl)cc2)c2cc(Cl)c3cccnc3c2O)CC1 (stereo unspecified)	n	n	n	n	n	n
Cc1ccc(N2CCC(N3CCN(C)C(CCO)C3)CC2)cc1 (stereo unspecified)	n	n	n	99	n	n
COc1cccc(N2CCN(C(=O)CCC(=O)N3CCOc4ccc(C)cc43)CC2)c1	n	x	x	89	n	n
CS(=O)(=O)Cc1nc2ccccc2oc1=O	n	n	n	98.8	x	n
CCc1ccc(NC(=O)C(C)Sc2nc(-c3ccco3)c(C#N)c(=O)[nH]2)cc1 (stereo unspecified)	n	n	x	98	n	n
Nn1c(SCC(=O)Nc2nc3ccccc3s2)nncc1=O	x	n	n	98	n	n
O=[N+]([O-])c1ccccc1N/N=C/c1cccc(O)c1O	x	n	n	x	n	n
N#Cc1c2n(c3c(=O)n(Cc4ccccc4)cnc13)CCCC2	n	n	n	84	n	n
c1ccc(-c2cn3c(n2)-c2ccccc2C3)cc1	n	n	n	94.8	n	n
COc1ccc(NC(=O)CSc2nc3[nH]c(=O)cc(O)c3s2)cc1OC	n	n	n	99	x	n
Cc1cccc(-c2nc(CS(=O)CC(=O)NCc3cccs3)c(C)o2)c1 (stereo unspecified)	n	x	n	x	n	n
Cc1cc(=O)oc2c1c(C)nn2-c1nn[nH]n1	n	n	63.5	n	x	n
Cc1noc(C)c1C(=O)Nc1ccccc1N1CCCC1	n	n	x	93.6	n	n
CN1CCN(C(=S)c2ccc(Br)cc2)CC1	x	n	n	x	n	n
CC(O)CNc1ncnc2nc[nH]c12 (stereo unspecified)	n	n	n	x	x	n
Cc1ccc(S(=O)(=O)N(CC(=O)Nc2ccccc2C(=O)O)c2cccc(Cl)c2C)cc1	x	n	n	97	n	n
NC(=O)NC(=O)C(Nc1ccc(N2CCCCC2)cc1)c1ccccc1 (stereo unspecified)	n	n	n	99	n	n

From PubChem BioAssay
